Experimental data published in PubChem BioAssay AID1376 (SRMLSC, 2008).
Where “and” joins values, the source holds several entries; their conditions need not be identical. Equal entries are not always repeated. The campaign covered roughly 220,000 compounds. About 530 (0.24%) were called active. This is one part of a sample in which actives are shown more often than they occur. Entries with a potency or affinity are not part of this list. Values without a mark were called inactive. Cut-off read from the data, not from the text of the source: active = inhibition above about 13%; inconclusive = no clear call, values can overlap the other calls; inactive = below that.

What follows are compounds tested against Bifunctional protein GlmU (Mycobacterium tuberculosis (strain ATCC 25618 / H37Rv)) (UniProt P9WMN3) (assay: inhibition of mycobacterial GlmU enzyme – biochemical, glucosamine-1-phosphate acetyltransferase (AID 1376;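 note: 0% = complete reaction with vehicle and 100% = reaction without substrate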)). Details: M. tuberculosis GlmU acetyltransferase enzyme assay; stronger effect = higher value;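 tested at 30 µM in the primary screen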.
Bifunctional protein GlmU (Mycobacterium tuberculosis (strain ATCC 25618 / H37Rv)), sequence (P9WMN3 whole entry, looked up): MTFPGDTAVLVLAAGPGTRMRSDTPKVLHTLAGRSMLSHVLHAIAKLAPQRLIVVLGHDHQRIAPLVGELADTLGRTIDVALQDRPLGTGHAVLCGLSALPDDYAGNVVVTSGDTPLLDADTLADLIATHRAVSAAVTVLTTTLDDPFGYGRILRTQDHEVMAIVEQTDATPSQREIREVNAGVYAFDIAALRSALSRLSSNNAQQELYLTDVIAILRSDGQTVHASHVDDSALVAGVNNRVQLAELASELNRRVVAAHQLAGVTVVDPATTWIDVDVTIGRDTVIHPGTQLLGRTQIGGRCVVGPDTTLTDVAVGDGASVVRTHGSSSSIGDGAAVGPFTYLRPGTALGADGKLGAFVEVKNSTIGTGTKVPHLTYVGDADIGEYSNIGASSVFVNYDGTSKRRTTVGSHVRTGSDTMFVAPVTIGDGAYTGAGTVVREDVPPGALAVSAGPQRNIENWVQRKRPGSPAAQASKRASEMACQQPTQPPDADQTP

| Compound | inhibition |
| --- | --- |
| Cc1ccc(C)c(N2C(=N)S/C(=C\c3ccc(-c4ccccc4C(=O)O)o3)C2=O)c1 | 13.1% (active) |
| O=C(CN(Cc1ccccc1)S(=O)(=O)c1ccccc1)N/N=C/c1ccccc1C(=O)O | 1.89% |
| Cc1cc(/C=C2\SC(=S)NC2=O)c(C)[nH]1 | 13.5% (active) |
| N=C1S/C(=C\c2ccco2)C(=O)N1c1ccc2c(c1)OCO2 | 5.07% |
| CCS(=O)(=O)Nc1ccc(C2=NN(C(=S)Nc3ccccc3)C(c3ccco3)C2)cc1 (stereo not drawn) | -0.65% |
| O=C(O)C1C2C=CC(C2)C1C(=O)N1CCOCC1 (stereo not drawn) | -2.63% |
| CCOC(=O)c1cc(-c2ccc(F)cc2)n(CC(=O)Nc2nccs2)c1C | -5.76% |
| COc1cccc2c(=O)n(CC(=O)N3CCc4ccccc43)ccc12 | 1.33% |
| CC1CCc2ccc(F)cc2N1S(=O)(=O)c1cccs1 (stereo not drawn) | 3.23% |
| Cc1cccc(NC(=O)CN2C(=O)S/C(=C\c3ccc(O)c([N+](=O)[O-])c3)C2=O)c1 | 3.95% |
| CCC(C)(NC(=O)c1ccccn1)C(=O)NC1CCCC1 (stereo not drawn) | -1.49% |
| COC(=O)c1c(NC(=O)c2nc3ccccc3s2)sc2c1CCN(C(C)=O)C2 | -1.93% |
| Cc1cc2nc(-c3ccc(SCc4ccc(C#N)cc4)nc3)[nH]c2cc1C | 0.22% |
| NC(=O)c1ccccc1NC(=O)CS(=O)(=O)Cc1ccccc1 | 14.6% (active) |
| O=C(COc1cccnc1[N+](=O)[O-])Nc1ccc2c(c1)OC(F)(F)O2 | 3.24% |
| CC(=O)c1c(C)[nH]c(C(=O)COC(=O)CCCOc2ccccc2)c1C | 7.27% |
| COc1ccc(-c2nnc3ccc(SCC(=O)NCc4ccco4)nn23)cc1 | -0.33% |
| CS(=O)(=O)c1nsc2nc(=O)c(/C=C3\C=Nc4ccccc43)c(N)n12 | 9.05% |
| Cc1nc2nc3c(cn2n1)C(=O)CC(c1ccccc1)C3 (stereo not drawn) | 15% (active) |
| CCN(CC)c1ccc(C(=O)O)cc1 | -1.49% |
| Cc1ccccc1Oc1ccc(NC(=O)C2CC=CCC2C(=O)O)cc1 (stereo not drawn) | 3.98% |

| Compound | inhibition |
| --- | --- |
| O=C(O)CCCCC1SCC2NC(=O)NC21 (stereo not drawn) | -2% |
| Cn1c(SCC(=O)O)nnc1-c1ccc2ncccc2c1 | -1.41% |
| CCOC(=O)c1nc(NCc2ccccc2C)c2ccccc2n1 | -3.26% |
| O=c1cc[nH]c2c(Cl)cccc12 | 17.7% (active) |
| COc1cc(/C=C(\C#N)c2nc3ccc(C)cc3[nH]2)c([N+](=O)[O-])cc1OC | 2.93% |
| CC(Sc1nnc2ccccn12)C(=O)Nc1ccc(Cl)cn1 (stereo not drawn) | 8.91% |
| COC(=O)c1ccccc1NC(=O)CSc1nnc(-c2cccnc2)n1C | 3.07% |
| COC(=O)c1n[nH]nc1-c1ccccc1 | 2.77% |
| O=C(Nc1cccc([N+](=O)[O-])c1)c1ccccc1 | -2.61% |
| CCN(CC)CCC(C)OC(c1ccccc1)c1ccccc1 (stereo not drawn) | -5.59% |
| O=C1/C(=C\c2ccco2)SC(=S)N1c1ccccc1 | 8% |
| O=S(=O)(Nc1nc(CN2CCOCC2)nc2sc3c(c12)CCCC3)c1cc(F)ccc1F | 2.36% and -0.91% |
| CCOC(=O)c1nc2sc3c(c2c(=O)[nH]1)CCCC3 | 4.84% and 1.97% |
| C/C=C/C(=O)N1CC2(CC(c3cccc(NC(=O)/C(C)=C/C)c3)=NO2)C[C@H]1C(N)=O (stereo partly drawn) | 3.31% |
| COc1ccc(NS(=O)(=O)c2cccc(C(=O)NNC(=O)NCCCl)c2)cc1 | -0.61% |
| O=C1N=c2ccccc2=C1c1sc(=S)n(NC(=O)c2ccccc2)c1O | 13.4% (active) |
| COc1ccccc1C1=NNC(=NCc2ccccc2)SC1 | -1.42% |
| O=S1(=O)CCC(N=Cc2cc(Br)ccc2O)C1 (stereo not drawn) | -0.36% |
| CSC1=NSC2=NC(=O)/C(=C/c3coc4ccc(O)cc4c3=O)C(=N)N12 | 21.3% (active) |
| CCC(=O)N1CCC2(CC1)Oc1ccc(Cl)cc1C(=O)C21CC(c2ccccc2)=NO1 (stereo not drawn) | 3.83% |
| COC(=O)C1NN=C(C(=O)c2ccccc2)C1c1ccccc1 (stereo not drawn) | -3.17% |

| Compound | inhibition |
| --- | --- |
| COc1ccc(C(=O)NC2(C(F)(F)F)C(=O)Nc3c2c(=O)[nH]c(=O)n3CCc2ccc(OC)c(OC)c2)cc1 (stereo not drawn) | -0.41% |
| Nc1cc(C(=O)O)c(N)c2c1C(=O)c1ccccc1C2=O | 12.9% (active) |
| COc1ccc(C(=O)N/C(=C\c2cccc3ccccc23)C(=O)N2CCN(C)CC2)cc1OC | 0.44% |
| COc1ccc(/C=C2\SC(=O)N(CC(=O)NNC(=O)c3ccccc3O)C2=O)cc1 | 6.62% |
| CC(C)CCn1c(=O)c2ccccc2n2c(CN3CCCC3)nnc12 | -3.44% |
| O=C(CNC(=O)c1ccc2c(c1)OCCO2)N/N=C/c1ccco1 | -1.55% |
| c1ccc(CSc2nnc(-c3cccs3)n2Cc2ccco2)cc1 | -1.39% |
| O=[N+]([O-])c1ccc(N2CCNCC2)cc1Sc1nc2ccccc2[nH]1 | -3.78% |
| CC(=O)N1C(Nc2ccc(Cl)cc2)CCN1c1ccccc1 (stereo not drawn) | 13.2% (active) |
| CCOC(=O)c1cnc(SCC#N)nc1N | 0.91% |
| CCN(CC)C(=S)SC1=CCS(=O)(=O)C1 | -2.51% |
| CCOc1ccc(N2C(=O)CC(n3nc(C)cc3C)C2=O)cc1 (stereo not drawn) | 1.73% |
| O=C(NCc1cccc(Cl)c1)c1ccc(S(=O)(=O)Nc2cccc(C(F)(F)F)c2)cc1 | 6.21% |
| N/N=C1\CCCc2c1[nH]c1ccc([N+](=O)[O-])cc21 | 0.8% |
| COc1cc(C(=O)Oc2ccc3c(c2)OCC3=O)cc(OC)c1OC | 1.2% |
| O=C(C(=S)N1CCOCC1)c1c[nH]c2ccccc12 | -1.14% |
| Cn1c(Cn2c(=O)sc3ccccc32)nnc1SCC(=O)N1CCc2ccccc21 | -3.8% |
| Cc1[nH]c(=O)[nH]c(=O)c1/C=N/NC(=O)[C@H](C)NC(=O)OC(C)(C)C | 12.9% (active) |
| CCN(CC)c1ccc(/C=N/N2CCN(Cc3cccc4ccccc34)CC2)c(O)c1 | -0.67% |
| Cn1c(=O)c([N+](=O)[O-])c(NCc2ccc3c(c2)OCO3)c2ccccc21 | 0.57% |
| CS(=O)(=O)N(Cc1ccco1)Cc1ccccc1Cl | 1.25% |
